Hits are enriched below; roughly 1.7% of the tested compounds scored in any of these assays.
GLP-1R agonist – activates the human GLP-1 receptor. HEK293 GLP-1R CRE-luciferase, luminescence, 4-6 h; cells express a hypersensitive GLP-1R form. Potency, µM (top dose mostly 45.6 µM), inactives show at the top dose activation, actives largely listed as activators. 380,000 tested, 0.007% active; note: % of control where 0% means no effect
Target sequence (P43220 whole entry, looked up): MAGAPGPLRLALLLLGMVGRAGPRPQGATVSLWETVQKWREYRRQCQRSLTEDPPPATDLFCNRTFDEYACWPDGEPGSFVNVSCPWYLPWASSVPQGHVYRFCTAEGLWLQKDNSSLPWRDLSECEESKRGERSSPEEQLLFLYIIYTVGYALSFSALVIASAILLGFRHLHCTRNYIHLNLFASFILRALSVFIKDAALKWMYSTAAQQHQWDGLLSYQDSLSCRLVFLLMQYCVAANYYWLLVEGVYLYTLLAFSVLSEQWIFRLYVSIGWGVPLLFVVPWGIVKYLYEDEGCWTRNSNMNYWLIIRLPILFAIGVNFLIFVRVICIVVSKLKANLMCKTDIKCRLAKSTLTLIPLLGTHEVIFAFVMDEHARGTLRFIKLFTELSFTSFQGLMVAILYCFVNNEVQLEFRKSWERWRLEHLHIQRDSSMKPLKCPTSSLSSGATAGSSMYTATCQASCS
GLP-1R inv ag – GLP-1 receptor (human) inverse agonism | P43220 | HEK293 GLP-1R CRE-luciferase, luminescence, 24 h; GLP-1R form is constitutively active | Potency, µM (series often up to 38.3 µM), without a hit: top-dose activity change, negative = inhibition, usual class: inhibitors | 410,000 tested, 1.6% active | AID 624417; note: % is set by controls: 0 for no effect and ±100 for the full control effect; nearly all actives have a fitted effect of over 55% in size
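Using stably transfected HEK293 (constitutively active GLP-1R, cAMP-luciferase reporter), compounds were incubated 24 hr and luciferase measured by luminescence.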
PTHR1 ag – agonists of human PTHR1 parathyroid hormone receptor | Q03431 | HEK293 GP2 PTHR1 cells, GloSensor cAMP luminescence, 1 h | Potency, µM (titrated, usually from 115 µM), for inactives: at the highest dose activation, usual class: activators | 410,000 tested, 0.075% active | AID 743266; note: nearly all actives have a fitted effect of over 55% in size
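HEK-293-derived GP2 cells expressing PTHR1 and a GloSensor cAMP reporter, 3,000/well, plated overnight, given luciferin plus IBMX (each 0.5 mM as added) for 1 h at 37 °C, then compound for 1 h at 37 °C. Luminescence was read after 15 min at room temperature.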
HEK293 tox – cytotoxicity counter-screen for GLP-1 receptor inverse agonists; 410,000 tested, 0.13% active; Potency, µM (series often up to 38.3 µM), without a hit: at the top dose activity change, negative = inhibition, actives largely listed as inhibitors; HEK293 cAMP-luciferase reporter cells, luminescence, 24 h; AID 624418;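 note: loss of luciferase light is scored as toxicity; % is set by controls: 0 for no effect and ±100 for the full control effect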
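To flag toxic compounds, the library was rerun on cells for 24 hr at 37 deg C and 5% CO2. Viability-linked luminescence was captured 12 min after adding luciferase detection reagent.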
* hit, by the source's call; i = inactive; ? = inconclusive; / = not tested or not shown; ! = not active in a repeat; [ ] = dose if it differs, or a comment. Calls come from the whole dose curve; as a rule, active = well fitted curve in the direction sought with a large enough effect; inconclusive = small, poorly fitted or top-dose-only effect, or another doubt; inactive = no such curve, though single readings can be large; an effect the other way counts as inactive or inconclusive. Potency is the fitted concentration of half-maximal effect.

SMILES	GLP-1R agonist	GLP-1R inv ag	PTHR1 ag	HEK293 tox
O=C(Cn1c(=O)oc2cc(S(=O)(=O)NC3CCCC3)ccc21)Nc1ccc(F)c(F)c1	/	6%	i	-4%
COC(=O)c1ccc(Cn2c(SCC(=O)Nc3ccc(F)cc3)nc3ccccc32)cc1	/	7%	i	15%
Cc1oc(-c2ccc(C(=O)NCc3ccccc3)cc2)nc1CN1CCc2ccccc21	/	10µM*	-17%	-6%
CCCCC[C@H](O)/C=C/[C@@H]1[C@H]2C/C(=C/CCCC(=O)O)O[C@H]2C[C@H]1O	-10%	/	/	/
COC(=O)c1c(NC(=O)CSc2nnnn2-c2ccccc2)sc2c1CCC(C(C)(C)C)C2 (stereo not given)	0%	5.6µM*	i	0%
Cc1ccc(C(=O)N2CCN(c3ccccc3)CC2)cc1NC(=O)c1nsc2ccccc12	/	-3%	-9%	-1%
Cc1ccccc1C(=O)N1CC/C(=N/OS(=O)(=O)O)c2ccc(Cl)cc21	3%	/	/	/
Cc1oc(-c2ccc(C(=O)NCCC(C)C)cc2)nc1CN1CCc2ccccc21	0%	?	-27%	0%
CCCCC(=O)Nc1cc2nn(-c3ccc(OCC)cc3)nc2cc1C	/	4%	-17%	-1%
c1ccc(COc2cccc(-c3cc4nc(NCc5cccs5)ccn4n3)c2)cc1	16%	4.5µM*	-71%	-14%
Cc1ccc(C)c(NC(=S)NC(NC(=O)/C=C/c2ccccc2)C(Cl)(Cl)Cl)c1 (stereo not given)	-15%	3.5µM*	-21%[57.5 µM]	-21%
O=S(=O)(c1ccc(Cl)cc1)c1nc(-c2cccs2)oc1SCc1ccccc1F	/	10µM*	-8%	9%
CCOC(=O)N1CCN(c2nc(-c3ccccc3)c3cc(C)ccc3n2)CC1	8%	7%	-2%	56%
Cc1ccc(C)c(S(=O)(=O)c2cn(C)c3cc(N4CCCCC4C)c(F)cc3c2=O)c1 (stereo not given)	/	?	i	-17%
O=S(=O)(c1cccc(Cl)c1Cl)N1CCN(C(=S)NCCCN2CCOCC2)CC1	5%	7.1µM*	-91%	1%
CCCOc1cccc(NC(=O)c2c(-c3ccccc3)noc2C)c1	-4%	?	i	-5%
Cc1cc(/C=C(\C#N)C(=O)NCc2cccs2)c(C)n1-c1ccccc1F	7%	2.8µM*	-16%[57.5 µM]	-5%
CCC1Nc2ncnc(N3CCCCC3)c2N(Cc2ccc(Cl)cc2)C1=O (stereo not given)	-1%	10µM*!	-49%	-36%
Cc1ccccc1C(=O)NC(=S)Nc1ccc(S(=O)(=O)N(C)c2ccccc2)cc1	-6%	8.9µM*	-10%	8%
O=C(N/N=C/c1ccccc1)c1sccc1OCc1ccc(F)cc1	11%	8.9µM*	-36%[57.5 µM]	-20%
CCC(=O)Nc1ccc(C)cc1-c1nc2ccccc2n(C(C)C(=O)Nc2ccccc2CC)c1=O (stereo not given)	/	?	-25%	-22%
CC(C)c1ccccc1-n1c(SCC(=O)N2CCc3ccccc3C2)nc2ccccc2c1=O	14%	10µM*	-19%	6%
S=C(N/N=C/c1ccccc1Cl)Nc1ccccc1	12%	?	i	4µM*
CCCCOc1ccc(NC(=O)CSc2cccc3cccnc23)cc1	27%	2.8µM*	-11%	?
CC(NC(=O)c1cc(COc2ccc3ncccc3c2)on1)c1ccc(F)cc1 (stereo not given)	10%	1.8µM*	-48%	-7%
SMILES	GLP-1R agonist	GLP-1R inv ag	PTHR1 ag	HEK293 tox
CCN(C(=O)CSc1nc2ccccc2nc1Cc1cccc(OC)c1)c1cccc(C)c1	/	11µM*	-29%	-4%
O=C(C[C@H]1C(=O)N(CCc2ccccc2)C[C@@H]1Cc1ccccc1)Nc1ccc(Br)cc1	-6%	7.9µM*	-51%	-24%
CC1CC(C)CN(S(=O)(=O)c2ccc(C(C)(C)C)cc2)C1 (stereo not given)	8%	2µM*	-38%	4%
COc1cccc(/C=N/Nc2nnc(C)n2N)c1O	2%	10µM*	i	?
Cc1ccc([C@@H]2CC=C(C(=O)O)[C@H](c3ccc(Br)cc3)N2S(=O)(=O)c2ccccc2C)cc1	-1%	11µM*	-35%	-11%
CC[C@H]1OC(=O)C[C@@H](O)[C@H](C)[C@@H](O[C@@H]2O[C@H](C)C[C@H](N(C)C)[C@@H]2O)[C@@H](CC=O)C[C@@H](C)C(=O)/C=C\[C@]2(C)O[C@H]2[C@@H]1C	-4%	/	/	/
CC(C)(Oc1ccc(Cl)cc1)C(=O)Nc1nnc2n1CCS2	3%	-11%	-2%	2%
Cc1ccc(N2CCN(C(=O)C3CCN(c4ncnc5c4nc4n5CCCCC4)CC3)CC2)c(C)c1	/	-1%	i	-16%
